Data from PubChem BioAssay AID1671190 (National Center for Advancing Translational Sciences (NCATS), 2021).
About 6,100 (1.1%) of roughly 580,000 compounds were called active. Entries that show only a call come without a potency. Roughly 15% stayed inconclusive and do not appear here. Calls come from the whole dose curve; as a rule, active = well fitted inhibition curve with a large enough effect; inconclusive = small, poorly fitted or top-dose-only effect, or another doubt; inactive = no such curve, though single readings can be large or run the other way. For the sample, actives were picked, then their nearest neighbours and some compounds at random.

target: Polyunsaturated fatty acid lipoxygenase ALOX12 (Homo sapiens) (UniProt P18054); assay: Primary qHTS assay for inhibitors of human arachidonate 12S-lipoxygenase (ALOX12): Round 2; settings: purified 12hLO, xylenol orange hydroperoxide absorbance; series mostly up to 108 µM
Summary of the method: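 Purified human 12hLO at 150 nM in 25 mM Hepes, 0.01% Triton X-100, pH 7.0, preincubated 15 min at room temperature with compound. Reaction started with 40 uM arachidonic acid, 30 min at room temperature. Hydroperoxide measured by Fe-xylenol orange, 573/405 nm absorbance ratio.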
Potency is the fitted concentration of half-maximal effect.

Chain of Polyunsaturated fatty acid lipoxygenase ALOX12 (Homo sapiens) (P18054 whole entry, looked up): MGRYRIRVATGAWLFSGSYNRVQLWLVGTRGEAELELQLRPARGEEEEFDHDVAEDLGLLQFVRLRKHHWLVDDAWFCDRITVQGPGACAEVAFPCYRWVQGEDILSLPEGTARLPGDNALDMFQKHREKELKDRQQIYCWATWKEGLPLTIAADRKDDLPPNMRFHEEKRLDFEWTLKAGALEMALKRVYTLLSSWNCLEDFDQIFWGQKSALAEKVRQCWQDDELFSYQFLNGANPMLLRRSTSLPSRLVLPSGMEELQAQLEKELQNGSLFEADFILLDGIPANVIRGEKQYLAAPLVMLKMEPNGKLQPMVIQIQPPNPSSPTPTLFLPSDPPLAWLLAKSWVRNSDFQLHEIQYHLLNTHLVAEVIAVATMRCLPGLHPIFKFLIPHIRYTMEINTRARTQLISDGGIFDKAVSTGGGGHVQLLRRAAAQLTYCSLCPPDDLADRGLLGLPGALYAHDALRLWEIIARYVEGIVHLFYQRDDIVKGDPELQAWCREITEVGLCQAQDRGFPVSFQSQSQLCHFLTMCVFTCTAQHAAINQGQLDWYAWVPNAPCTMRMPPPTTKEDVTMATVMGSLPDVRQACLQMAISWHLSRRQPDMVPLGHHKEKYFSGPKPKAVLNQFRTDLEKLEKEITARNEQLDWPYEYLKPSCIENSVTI

SMILES | Potency
CCOC(=O)Cn1c(=O)n(-c2ccccc2OC)c2nc(-c3cccc(F)c3)nc(C(N)=O)c21 | 11.2 µM (active)
CCOC(=O)C1Nc2ccc(C(F)(F)F)cc2C2C=CCC12 (centres undefined) | 17.8 µM (active)
CC(C(=O)NC(=O)NC1CCCCC1)n1cnc2c1c(=O)n(C)c(=O)n2C (centres undefined) | inactive
C[N+]1(CCNC(=O)/C=N/O)CCCCC1 | 6.31 µM (active)
COc1ccc(NC2CC(=O)N(C)C2=O)cc1 (centres undefined) | inactive
Cc1ccc(C(=O)c2ccccc2C(=O)OCc2ccccc2Cl)cc1 | inactive
Cc1cc(S(=O)(=O)N2CCCN(C)c3ccccc32)ccc1F | inactive
Cc1cc(Cl)ccc1NC(=S)NCCCN1CCCC1=O | inactive
COCCN1C(=O)c2n[nH]c(-c3ccco3)c2C1c1ccc(O)cc1 (centres undefined) | inactive
O=C(NC1CCc2ccccc21)c1cc(COc2ccc3c(c2)OCO3)[nH]n1 (centres undefined) | inactive
O=C1c2c(nc(COc3ccccc3)n2Cc2ccccc2)NCCN1Cc1cccc(Cl)c1 | inactive
N#CC1CCN(C(=O)c2nc(-c3ccc(Cl)cc3)c3ccccn23)CC1 | inactive
CCC(C)C(NC(=O)NCc1ccc(C)cc1)C(=O)O (centres undefined) | inactive
O=C(CSc1nc(CN2CCOCC2)nc2ccccc12)N1CCN(Cc2ccccc2)CC1 | inactive
COc1cc(/C=C2/NC(=O)NC2=O)ccc1OCc1ccccc1F | inactive
CC(C)NC(=S)NN=C1CCCCCCCCCCC1 | 35.5 µM (active)
COc1ccccc1-c1cc(NC(C)=O)c2ncc(-c3ccc(F)cc3)n2c1 | 44.7 µM (active)
CCOc1ccccc1N1CCN(c2nc(-c3cccnc3)nc3ccccc23)CC1 | inactive
CCCc1nc(-c2ccccc2O)n(-c2ccccc2)n1 | inactive
Cc1nc2nc(CC(=O)NCc3ccccc3)nn2c(C)c1Cc1ccc(Cl)cc1 | inactive
Cc1ccc(N(CC(=O)Nc2cc(C)cc(C)c2)S(=O)(=O)c2cccc3nonc23)cc1 | inactive
COC(=O)c1sc(=S)n(-c2ccccc2)c1N | 44.7 µM (active)
COc1cc(C=CC(=O)O)ccc1O | inactive
Cc1ccnc(-c2cccc([N+](=O)[O-])c2)[n+]1[O-] | inactive
N#Cc1cccnc1-c1cccc(C(=O)O)c1 | 56.2 µM (active)
Cc1ccc(CN(CC(=O)NCC2CCCO2)C2CC2)cc1 (centres undefined) | inactive

SMILES | Potency
O=C(CN1CCN(S(=O)(=O)c2cccc(Cl)c2)CC1)N1CCCCC1 | inactive
C(=NCc1ccccc1)c1cn(-c2ccccc2)nc1-c1cccs1 | 50.1 µM (active)
CC(C)(C)C(=O)N1CCC(c2nn(-c3ccc(F)cc3)c(=O)[nH]2)CC1 | inactive
O=C(Nc1ccc(Br)c2cccnc12)c1ccc(Cn2cc([N+](=O)[O-])cn2)o1 | 15.8 µM (active)
CNC(=O)c1cccc(NC(=O)c2cc(C3CC3)nc3ccccc23)c1 | 39.8 µM (active)
CC(Sc1ccccn1)C(=O)Nc1cccc(Cl)c1 (centres undefined) | inactive
CCCN(C1CCS(=O)(=O)C1)S(=O)(=O)c1ccc(OC)cc1 (centres undefined) | inactive
CCOc1cc2ccccc2cc1C(=O)N1CCN(CC(=O)Nc2cccc(F)c2)CC1 | inactive
CCNC(=O)CN1CCCN(C(=O)CCCc2c[nH]c3ccccc23)CC1 | inactive
CCc1ccc(Nc2ncc3c(n2)CC(c2ccco2)CC3=O)cc1 (centres undefined) | inactive
COC(=O)C1=C(O)/C(=C/c2ccc(OCC(=O)Nc3ccccc3)cc2)N=C1C | 17.8 µM (active)
Cc1ccc(C)c(NC(=O)N2CCCC2c2ccco2)c1 (centres undefined) | inactive
Cc1ccc(S(=O)(=O)N2CCN(Cc3cccc(C)c3O)CC2)cc1 | inactive
O=C(NC(=S)Nc1ccc(S(=O)(=O)Nc2ncccn2)cc1)c1cccc(Br)c1 | 20 µM (active)
Cc1ccc(S(=O)(=O)/N=C2\C=C(NS(=O)(=O)c3ccc(C)cc3)C(=O)c3ccccc32)cc1 | 15.8 µM (active)
COc1ccc(Cl)cc1NC(=O)/C(C#N)=C/c1coc2ccc(Cl)cc2c1=O | inactive
COc1ccc(CC(=O)N[C@@H](CCSC)c2nc3ccccc3[nH]2)cc1 | inactive
CN1CCC(CNC(=O)CCc2c[nH]c3ccccc23)CC1 | inactive
Cn1c(COc2ccc(Cl)cc2)nnc1SCC(O)COc1ccc(C(C)(C)C)cc1 (centres undefined) | inactive
CN(C)[C@H]1CCCCN(C(=O)CC2CCN(Cc3ccccc3)CC2)C1 | inactive
O=C(NCc1ccc(Cl)c(Cl)c1)C1CCN(c2ncnc3nc[nH]c23)CC1 | inactive
CCC1(C)Cc2c(sc3[nH]c(=S)n(Cc4ccccc4)c(=O)c23)CO1 (centres undefined) | 28.2 µM (active)
O=C(CN1C(=O)CC2(CCCCC2)C1=O)c1c[nH]c2ccccc12 | inactive
CCN(CC1COc2ccccc2O1)S(=O)(=O)N1CCOCC1 (centres undefined) | inactive
CCOC(=O)CN1C(=O)C(O)(CC(=O)c2cccnc2)c2ccccc21 (centres undefined) | inactive
Cc1ccc(S(=O)(=O)NC(C)c2cccs2)cc1 (centres undefined) | inactive

SMILES | Potency
COc1cccc(CN2Cc3cc(NC(=O)Cc4cccs4)ccc3OC(C)C2=O)c1OC (centres undefined) | inactive
S=c1[nH]nc(-c2ccc(Cl)cc2)n1CC1CCCO1 (centres undefined) | 44.7 µM (active)
O=C(N[C@H](Cc1ccccc1)C(=O)N1CCCN(Cc2cccs2)CC1)[C@H]1O[C@@H](n2ccc(=O)[nH]c2=O)[C@H](O)[C@@H]1O | inactive
CCn1c(SCC(=O)Nc2ccccc2C(=O)NC2CC2)nnc1-c1ccoc1C | inactive
CSc1ccc(C(=O)N2CCC(n3nccc3NC(=O)CC(C)C)CC2)cc1 | inactive
C=CCNc1nc(C)nc(OC)n1 | inactive
CCOC(=O)c1cn[nH]c1S(=O)(=O)N1CCCC(C)C1 (centres undefined) | 11.2 µM (active)
CCCCCCc1ccc(/C(C)=C\C(=O)O)cc1 | inactive
Cn1cc(CN2CCOC[C@H](Oc3ccc(S(C)(=O)=O)cc3)C2)c2ccccc21 | inactive
Cc1ccc(C(=O)N2CCC3(CC2)NC(=O)N(Cc2ccc(F)cc2)C3=O)cc1 | inactive
Cc1ccc(-c2c3c(=O)n(C)c(=O)n(C)c3cn2-n2cnnc2)cc1 | inactive
O=C1CSc2ccc(C(=O)Nc3cccc(COC(=O)c4ccc5c(c4)NC(=O)CS5)c3)cc2N1 | inactive
CCc1nc(Nc2ccc3nccnc3c2)c2oc3ccccc3c2n1 | inactive
O=C1CC(NCc2ccoc2)CN1CCc1cccc(Cl)c1 (centres undefined) | inactive
N#Cc1ccccc1COC(=O)c1ccc(Br)cc1 | inactive
COCCCNC(=O)CCn1ccc2cc(S(=O)(=O)N3CCCCC3)ccc21 | inactive
O=C(c1ccc2c(c1)OCO2)N1CCC(n2c(=O)[nH]c3ccccc32)CC1 | inactive
COc1ccc(C(=O)/C(C#N)=C\c2ccccc2OC(F)F)cc1 | inactive
Cc1ccc(CSc2nc(-c3ccccc3)c(C#N)c(=O)[nH]2)cc1 | 39.8 µM (active)
COc1cc(Cl)c(C)cc1NC(=O)Cn1nc(-c2cccs2)oc1=O | inactive
Cc1onc(-c2ccccc2)c1C(=O)NNC(=S)NC(=O)c1ccc(F)cc1 | 39.8 µM (active)
CC(C)C(=O)NC(NC(=S)Nc1ccccc1)C(Cl)(Cl)Cl (centres undefined) | inactive
Cc1ccc(-c2nn(-c3ccccc3)cc2/C=C2\SC(=S)N(CCCCCC(=O)O)C2=O)o1 | 31.6 µM (active)
Cc1oc(-c2ccccc2)nc1C(=O)NCCCN1CCCC1=O | inactive
COC(=O)C1CCCCN1S(=O)(=O)c1cc(Cl)ccc1Cl (centres undefined) | inactive
C=CCn1c(-n2nc(CC)cc2CC)nc2c1c(=O)n(C)c(=O)n2C | inactive

SMILES | Potency
O=C(c1cc(-c2cccs2)on1)N1CCCC1c1ccccc1F (centres undefined) | inactive
Cc1cccc(C)c1Nc1nc(-c2ccccc2)cs1 | inactive
CCCn1nc(C(=O)Nc2ccc(OC)c(S(=O)(=O)N(C)C)c2)c2ccccc2c1=O | inactive
Cc1c(C(=O)N2CCOC(C)C2)cnn1-c1ccc(F)cc1 (centres undefined) | inactive
CCOCCCNCc1ccccc1Cl | inactive
CSCC[C@H](NC(=O)CSc1cc(Cl)ccc1Cl)c1nc2ccccc2[nH]1 | 44.7 µM (active)
Cc1ccc(S(=O)(=O)N(CC(=O)Nc2cccnc2)c2ccc(Br)cc2)cc1 | 22.4 µM (active)
Cc1ccccc1Nc1nc(C(=O)NCCCN2CCOCC2)cs1 | inactive
Cc1ccc(C)c(NC(=S)NNC=O)c1 | inactive
Cc1nc2nc(NCc3cc(F)cc(F)c3)[nH]n2c(=O)c1C | inactive
COC(=O)CC(NC(=O)c1ccc2c(c1)OCCO2)c1ccc(F)cc1 (centres undefined) | inactive
Cc1ccc(-c2csc(Nc3ccccc3)n2)c(C)c1 | inactive
COc1ccc(C2CC(=O)NC(SCC(=O)Nc3c(C)cccc3C)=C2C#N)cc1OC (centres undefined) | inactive
Cc1ccc(NNC(=O)c2cccs2)cc1Cl | 8.91 µM (active)
CCN(CC)S(=O)(=O)c1ccc2c(c1)c(=O)n(CC(=O)N1CCCCCC1)c(=O)n2C | inactive
Cc1ccc(NC(=S)NC(=O)c2ccc(-c3ccccc3)cc2)c(C)c1 | 17.8 µM (active)
O=C(COC(=O)Cc1ccc(F)cc1)Nc1cc(S(=O)(=O)N2CCOCC2)ccc1N1CCCC1 | inactive
CC(=O)Nc1ccc(S(=O)(=O)N2CCN(c3ccccc3)CC2)cc1 | inactive
CCC(=O)Oc1ccc2cc(-c3ccccc3)c(=O)oc2c1 | inactive
O=C(NCCCN1CCN(Cc2ccccc2)CC1)c1ccccc1C(F)(F)F | inactive
CCc1nn2c(=O)cc(CNc3cc(F)ccc3F)nc2s1 | inactive
Cc1cccc(CN2CCN(C3CN(Cc4cn(Cc5ccccc5F)nn4)S(=O)(=O)C3)CC2)c1 (centres undefined) | inactive
COC(=O)Nc1ncc(CN2CCCCC2)s1 | inactive
COc1ccc(NC(C)=O)cc1NC(=O)c1nc(-c2ccccc2)oc1C | inactive
O=C(c1ccco1)N1CCC2(CC1)CC(N(Cc1ccccc1)C1CC1)CCO2 (centres undefined) | inactive
O=C(COC(=O)/C=C/c1ccc(Cl)cc1)NC1CCS(=O)(=O)C1 (centres undefined) | inactive
